These results are taken from article PMC9838217, “Structure of SALL4 zinc finger domain reveals link between AT-rich DNA binding and Okihiro syndrome”.

Assay [1] has as its target T1, SALL4 ZFC4 R900W (HT-SELEX) (Mus musculus, UniProt Q8BX22 870-940, R900W).
T1 sequence: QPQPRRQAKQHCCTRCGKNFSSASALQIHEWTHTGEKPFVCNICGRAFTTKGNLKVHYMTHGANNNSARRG
Briefly: HT-SELEX; high values mean tight binding. To be noted: protein: recombinant; vector His6-GST; dsDNA, one strand shown. The method, boiled down:
(§1)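 Recombinant mouse SALL4 zinc finger cluster 4 (residues 870–940, 1 µg), purified, was mixed with library DNA (1.5 µg in the first cycle, 200 ng thereafter) in 100 µl of buffer containing 10 mM Tris–HCl pH 7.5, 50 mM NaCl, poly(dI-dC) and DTT, and left for 10 min at room temperature. Complexes were captured on Ni2+ beads, washed, amplified by PCR and reselected for up to 6 cycles in triplicate, after which MiSeq sequencing and a 6-mer scan followed. Binding signal is the read fraction of each canonical k-mer, given as fold change relative to the starting random library.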

Assay [2] addresses T2, SALL4 ZFC4 G921D (HT-SELEX) (Mus musculus, UniProt Q8BX22 870-940, G921D).
T2 sequence: T1 sequence with W31R, G52D
The assay can be described thus: HT-SELEX; high values mean tight binding. The settings on record: protein: recombinant; vector His6-GST; dsDNA, one strand shown. An outline of the steps:
as §1

Changes are numbered by the printed parent chain.

As to ACCGAC, the results for the binding signal in assay [1] and in assay [2] were 0.345 ± 0.0112 fold-change vs cycle 0 and 0.497 ± 0.0584 fold-change vs cycle 0, respectively.
The like results for CCGCAC were, in that order, 0.118 ± 0.0077 fold-change vs cycle 0 and 0.22 ± 0.0597 fold-change vs cycle 0.
For CCTCGC the same measures were 0.171 ± 0.0115 fold-change vs cycle 0 and 0.295 ± 0.0773 fold-change vs cycle 0.
The like results for CCGCGA were, in that order, 0.102 ± 0.00288 fold-change vs cycle 0 and 0.221 ± 0.0689 fold-change vs cycle 0.
In the case of AGTCGG, the binding signal is 0.367 ± 0.00833 fold-change vs cycle 0 in assay [1] and 0.499 ± 0.0416 fold-change vs cycle 0 in assay [2].
As for GGGGAC, the binding signal in assay [1] came to 0.299 ± 0.0209 fold-change vs cycle 0; in assay [2], 0.403 ± 0.0552 fold-change vs cycle 0.
For GCTGGA the same measures were 0.37 ± 0.0454 fold-change vs cycle 0 and 0.484 ± 0.0925 fold-change vs cycle 0.
The like results for AGTCGC were, in that order, 0.244 ± 0.0172 fold-change vs cycle 0 and 0.386 ± 0.0654 fold-change vs cycle 0.
Regarding CCAGGC, the binding signal in assay [1] is 0.174 ± 0.0159 fold-change vs cycle 0; in assay [2], 0.302 ± 0.0679 fold-change vs cycle 0.
The like results for CGCCCA were, in that order, 0.107 ± 0.00392 fold-change vs cycle 0 and 0.227 ± 0.0707 fold-change vs cycle 0.
For ATGCCG the same measures were 0.222 ± 0.0038 fold-change vs cycle 0 and 0.36 ± 0.0731 fold-change vs cycle 0.
Regarding CTGTGC, the binding signal is 0.34 ± 0.0263 fold-change vs cycle 0 in assay [1] and 0.471 ± 0.046 fold-change vs cycle 0 in assay [2].
Consider AACGGC, for which the results for the binding signal in assay [1] and in assay [2] were 0.225 ± 0.0115 fold-change vs cycle 0 and 0.356 ± 0.0593 fold-change vs cycle 0, respectively.
For GCGGAA the same measures were 0.245 ± 0.0256 fold-change vs cycle 0 and 0.373 ± 0.0585 fold-change vs cycle 0.
For TCGCCA, the binding signal in assay [1] stood at 0.213 ± 0.00577 fold-change vs cycle 0; in assay [2], 0.371 ± 0.0688 fold-change vs cycle 0.
The like results for GATGCC were, in that order, 0.3346 ± 0.00318 fold-change vs cycle 0 and 0.49 ± 0.0663 fold-change vs cycle 0.
In the case of ACGCCA, the figures for the binding signal in assay [1] and in assay [2] were 0.244 ± 0.0178 fold-change vs cycle 0 and 0.368 ± 0.0567 fold-change vs cycle 0, respectively.
The like results for CTCCGC were, in that order, 0.169 ± 0.0169 fold-change vs cycle 0 and 0.271 ± 0.0458 fold-change vs cycle 0.
For GCTCGA the same measures were 0.308 ± 0.00752 fold-change vs cycle 0 and 0.475 ± 0.0642 fold-change vs cycle 0.
With AGCGCT, the binding signal in assay [1] came to 0.189 ± 0.0213 fold-change vs cycle 0; in assay [2] it was 0.343 ± 0.109 fold-change vs cycle 0.
The like results for CACGGG were, in that order, 0.253 ± 0.0129 fold-change vs cycle 0 and 0.366 ± 0.0584 fold-change vs cycle 0.
The like results for CGCGTA were, in that order, 0.224 ± 0.0194 fold-change vs cycle 0 and 0.34 ± 0.0644 fold-change vs cycle 0.
For GCAGCA the same measures were 0.247 ± 0.0238 fold-change vs cycle 0 and 0.368 ± 0.0645 fold-change vs cycle 0.
CGCACA: the figures for the binding signal in assay [1] and in assay [2] were 0.229 ± 0.0112 fold-change vs cycle 0 and 0.353 ± 0.0588 fold-change vs cycle 0, respectively.
The like results for CCCCAG were, in that order, 0.289 ± 0.0372 fold-change vs cycle 0 and 0.38 ± 0.0427 fold-change vs cycle 0.
For CCCGCG the same measures were 0.0543 ± 0.006 fold-change vs cycle 0 and 0.134 ± 0.057 fold-change vs cycle 0.
For GCCGCA the same measures were 0.0591 ± 0.00535 fold-change vs cycle 0 and 0.149 ± 0.0608 fold-change vs cycle 0.
Regarding CCGGCC, the binding signal in assay [1] amounted to 0.0476 ± 0.00257 fold-change vs cycle 0; in assay [2], 0.135 ± 0.0646 fold-change vs cycle 0.
In the case of AGCGAC, the binding signal in assay [1] was found to be 0.253 ± 0.0224 fold-change vs cycle 0; in assay [2], 0.41 ± 0.0789 fold-change vs cycle 0.
In the case of CGGCCG, the results for the binding signal in assay [1] and in assay [2] were 0.0289 ± 0.00511 fold-change vs cycle 0 and 0.105 ± 0.0554 fold-change vs cycle 0, respectively.
The like results for ACGCGA were, in that order, 0.245 ± 0.0174 fold-change vs cycle 0 and 0.365 ± 0.0478 fold-change vs cycle 0.
For CCACCC the same measures were 0.298 ± 0.0277 fold-change vs cycle 0 and 0.395 ± 0.0676 fold-change vs cycle 0.
In the case of CGGCCA, the binding signal in assay [1] turned out to be 0.0795 ± 0.00952 fold-change vs cycle 0; in assay [2], 0.19 ± 0.0619 fold-change vs cycle 0.
For CGGACA, the binding signal in assay [1] was found to be 0.354 ± 0.00613 fold-change vs cycle 0; in assay [2], 0.472 ± 0.0628 fold-change vs cycle 0.
The like results for ACGCGG were, in that order, 0.111 ± 0.0165 fold-change vs cycle 0 and 0.205 ± 0.0613 fold-change vs cycle 0.
For GCCACA the same measures were 0.251 ± 0.0128 fold-change vs cycle 0 and 0.391 ± 0.0588 fold-change vs cycle 0.
For CGCCTA the same measures were 0.26 ± 0.0104 fold-change vs cycle 0 and 0.413 ± 0.0625 fold-change vs cycle 0.
For the sequence GCGGAC, the binding signal in assay [1] stood at 0.125 ± 0.0161 fold-change vs cycle 0; in assay [2], 0.239 ± 0.0553 fold-change vs cycle 0.
For CTGCCC the same measures were 0.166 ± 0.00951 fold-change vs cycle 0 and 0.291 ± 0.0763 fold-change vs cycle 0.
For GGCCAC the same measures were 0.126 ± 0.019 fold-change vs cycle 0 and 0.253 ± 0.0792 fold-change vs cycle 0.
